Source: PubChem BioAssay (Broad Institute)
Shown are actives, neighbours in structure and some others; about 1.1% of the full set was active somewhere.
PrP UTR inh = inhibition of PrP 5' UTR reporter expression. cell-based PrP 5' UTR mRNA reporter, plate reader. AID 488862. 340,000 compounds, 0.35% hits. inhibition, % (no concentration beside the values); in the data active = inhibition above about 52%; also: 0 = median of the neutral control wells
Mtb BioA inh = blocks M. tuberculosis BioA enzyme activity; purified M. tuberculosis BioA enzyme, plate reader; inhibition, % at 9.99 µM; 360,000 compounds, 0.096% hits; AID 602481; in the data active = inhibition above about 40%; inconclusive = no clear call, values can overlap the other calls
PfHsp40 yeast = compounds rescuing yeast from Plasmodium falciparum HSP40 toxicity; growth rescue, % at 12.5 µM; S. cerevisiae expressing PfHsp40, growth rescue, ATP luminescence; 340,000 compounds, 0.68% hits; AID 504582; in the data active = growth rescue above about 28%, passing the limit was not always enough; inconclusive = no clear call, values can overlap the other calls;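 also: yeast W303a lacking pdr1 and pdr3 grown in galactose medium; growth measured after three days at 30 °C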
TcdB inh = blocks C. difficile toxin B glycohydrolase activity. P18177. TcdB glycohydrolase enzymatic assay, plate reader. inhibition, % at 9.99 µM. 350,000 compounds, 0.24% hits. AID 652162; in the data active = inhibition above about 10%
FadD28 binding = M. tuberculosis FadD28 bisubstrate binding inhibition; inhibition, % at 12.5 µM; 360,000 compounds, 0.22% hits; FadD28 bisubstrate probe binding, fluorescence polarization; in the data active = inhibition above about 8.5%, passing the limit was not always enough; inconclusive = no clear call, values can overlap the other calls
An asterisk follows results filed as active; ? = inconclusive; nt = not tested or not shown.

SMILES | PrP UTR inh | Mtb BioA inh | PfHsp40 yeast | TcdB inh | FadD28 binding
O=C(c1ccccc1F)N1CCN(c2ccc([N+](=O)[O-])c3cccnc23)CC1 | -19 | nt | 1 | 12* | -1
O=C(N/N=C(\c1ccccc1)c1cccnc1)c1cccc(F)c1 | 44 | 7 | 315* | 3 | -2
COc1cc(/C=N/NC(N)=S)ccc1OCc1ccc(C)cc1 | -29 | nt | 22 | 2 | 16*
CC/C(=N\NC(=O)c1ccccc1O)c1c(O)n(C2CCCCC2)c(=O)[nH]c1=O | -31 | 4 | 0 | 0 | 15*
Cc1n[nH]c(=O)nc1Nc1ccc(O)cc1 | -14 | 0 | 0 | 21* | 0
Cc1ccc(-c2nc3ccc([N+](=O)[O-])cc3[nH]2)cc1 | -20 | nt | 111* | 12* | -8
CCC(=O)N(C)C[C@H]1Oc2cc(-c3ccc(C#N)cc3)ccc2S(=O)(=O)N([C@H](C)CO)C[C@@H]1C | nt | 7 | nt | -1 | nt
C[C@@H]1CCCCO[C@H](CN(C)S(C)(=O)=O)[C@@H](C)CN([C@H](C)CO)C(=O)c2cc(NC(=O)NC3CCCCC3)ccc2O1 | nt | 0 | nt | 0 | nt
O=C1/C(=C/c2cccs2)SC(=S)N1NS(=O)(=O)c1ccccc1 | -49 | 1 | 222* | -6 | -2
CC(c1ccon1)N(C)Cc1cn(C)nc1-c1cccc(Cl)c1 (centres undefined) | -9 | nt | 79* | 1 | -2
NC(=O)CC(NC(=O)c1ccccc1)c1ccc(N2CCN(c3ccccc3)CC2)c([N+](=O)[O-])c1 (centres undefined) | -23 | -2 | 1 | 1 | -4
CC(=O)[C@@]1(O)Cc2c(O)c3c(c(O)c2[C@H](O[C@H]2C[C@H](N)[C@H](O)[C@H](C)O2)C1)C(=O)c1ccccc1C3=O | nt | -94 | nt | -3 | 74*
O=C(C[C@@H]1C[C@@H]2c3cc(NC(=O)NC4CCCC4)ccc3O[C@@H]2[C@H](CO)O1)NCc1ccccn1 | nt | nt | nt | -11 | nt
O=C(NCc1ccncc1)c1ccccc1Nc1ccc(SC(F)F)cc1 | 4 | -2 | 474* | 2 | -1
O=C(O)c1ccc2[nH]c3c(c2c1)CCCC3 | 7 | 0 | 35* | 0 | -1
CC(C)=NNC(=O)c1c(O)c2ccccc2[nH]c1=O | -20 | nt | 100* | 1 | -4
C[C@@H]1CN([C@@H](C)CO)C(=O)CCCn2nncc2CO[C@@H]1CN(C)CC1CC1 | nt | -1 | nt | 1 | nt
NC(=O)N=Nc1c2[nH]c3ccccc3nc-2c2ccccc12 | -18 | 0 | 45* | 1 | -1
COC(=O)c1ccc(OC(=O)c2ccc(OC)cc2)c(OC)c1 | 32 | nt | 1 | 11* | -2
CC(=O)Oc1ccc(/C=N/NC(=O)CCSc2ccccc2)cc1 | -28 | 3 | 0 | 11* | -5
C[C@H]1CN([C@@H](C)CO)C(=O)c2cc(-c3ccc(F)cc3)cnc2O[C@@H]1CN(C)C(=O)C1CCC1 | nt | 0 | nt | -1 | nt
CCCCCCCNC(=O)C1(CC2CC(c3cccc(Br)c3)=NO2)CCN(C(=O)C2(C)CC2)CC1 (centres undefined) | -4 | -1 | 2 | 1 | -5
O=C(NCc1ccccc1)c1ccc2c(=O)[nH]c3c(C(=O)NCC4CCCO4)sc(=S)n3c2c1 (centres undefined) | 0 | 2 | -1 | 0 | 23*
CCN(CC)S(=O)(=O)c1cc(C(=O)OCC(=O)Nc2cccc(Br)c2)ccc1F | -21 | nt | 3 | nt | 56*
Cc1ccccc1S(=O)(=O)N1C[C@H](O)COC[C@@H]2O[C@@H](CC(=O)NCCc3ccccc3)CC[C@H]21 | nt | 1 | nt | 0 | nt
SMILES | PrP UTR inh | Mtb BioA inh | PfHsp40 yeast | TcdB inh | FadD28 binding
C[C@@H](NC(=O)C[C@@H]1C[C@@H]2c3cc(NC(=O)NC4CCCC4)ccc3O[C@@H]2[C@@H](CO)O1)c1ccccc1 | nt | -1 | nt | -1 | nt
CCN1CCN(c2oc(-c3ccccc3C)nc2S(=O)(=O)c2ccccc2)CC1 | -10 | nt | 0 | 10* | -2
CC(C)C(=O)NNC(=O)CC(=O)Nc1ccccc1C(=O)O | -20 | nt | 40* | 0 | -1
CNC(=O)c1cc2c(cn1)[nH]c1ccccc12 | -60 | -1 | 60* | 3 | -4
CCCn1nc(NC(=O)c2cccs2)c2cc3cc(OC)ccc3nc21 | -24 | -2 | 68* | nt | -4
CC(=O)Nc1ccccc1NS(=O)(=O)c1ccc(Cl)cc1 | -7 | -2 | -2 | nt | -1
COc1cc(/C=N/NC(N)=S)ccc1OC(=O)c1ccc(C)cc1 | -8 | nt | 1 | nt | -18
CCCCN(C)S(=O)(=O)c1cc2c(cc1Br)CCN2C(=O)C1CC1 | -26 | 1 | 123* | 2 | -3
COc1ccc(CN(Cc2ccc(C(=O)O)cc2)C(=S)Nc2ccccc2C)cc1OC | -25 | -1 | -1 | 1 | -1
CCOc1ccccc1N(C(C)=O)S(=O)(=O)c1ccc(Cl)cc1 | -26 | nt | -1 | 1 | -5
CCOCCCNC(=O)C1(O)c2cc(Br)ccc2NC(=O)N1c1ccc(CC)cc1 (centres undefined) | -10 | -3 | -1 | 1 | -2
C[C@H](CO)N1C[C@H](C)[C@@H](CN(C)C)Oc2cc(C#C[C@@H](C)O)ccc2S1(=O)=O | nt | -1 | nt | -1 | nt
Oc1c(C(Nc2cccc(C(F)(F)F)c2)c2cccnc2)ccc2cccnc12 (centres undefined) | -19 | nt | 382* | nt | -1
COc1ccc2[nH]c3c(c2c1)CCN1C(=O)N([C@@H](C)C(=O)NCCc2ccc(F)cc2)C(=O)[C@]31C | -28 | 1 | 58* | -1 | -1
C[C@@H]1CN([C@H](C)CO)C(=O)c2cc(NS(=O)(=O)c3cccs3)ccc2O[C@@H]1CN(C)Cc1ccc(C(=O)Nc2ccccc2N)cc1 | nt | nt | nt | -1 | nt
COc1ccc(Cl)cc1C(=O)Nn1c(-c2cccs2)nc2ccccc2c1=O | -49 | nt | -1 | 1 | 12*
Cc1cc(C(=O)NNc2ccc(Cl)cc2)no1 | -63 | 1 | 6 | nt | -4
C[C@@H]1CN([C@@H](C)CO)C(=O)c2cc(NC(=O)Cn3cnnn3)ccc2O[C@H]1CN(C)Cc1ccccc1 | nt | 5 | nt | -1 | nt
O=C1C(=O)C(Cl)=C(Cl)C(Cl)=C1Cl | nt | -1 | nt | nt | 11*
COc1ccc(C(=O)NN(C)c2nc(-c3ccccc3)nnc2C(F)(F)F)cc1 | -6 | 0 | 1 | nt | 3
O=C(NCC[C@@H]1CC[C@H](NC(=O)C2CCOCC2)[C@H](CO)O1)c1ccc(F)cc1 | nt | -4 | nt | -7 | nt
O=C(c1ccc(F)cc1)N1CC(=O)N2[C@H](C1)[C@@H](c1ccc(-c3cccnc3)cc1)[C@@H]2CO | nt | nt | nt | 0 | nt
O=c1ccc(N=Nc2ccccc2)ccc1O | -15 | 0 | 102* | 0 | -1
Cc1cc(C)c2c(=O)[nH]c(SCc3ccccc3)nc2n1 | -31 | nt | 0 | 0 | -4
Cc1ccccc1-c1noc(-c2ccc(O)cc2)n1 | -148 | 2 | 129* | 2 | -7
COc1cccc(O)c1CN1CCC(C(=O)Nc2ccc(Oc3cccnc3)cc2)CC1 | -13 | -5 | 0 | -1 | 1
CC12CN3CC(C)(CN(C1)C3c1ccccc1Cl)C2O (centres undefined) | -32 | -1 | 0 | nt | -1
CN1c2ccc(-c3cccc(C#N)c3)cc2[C@@H]2[C@@H](CCN2S(=O)(=O)c2ccccc2)[C@H]1CO | nt | nt | nt | -2 | nt
